PBM binding z-score data for 40 sequences are collected here from the supplement of paper PMC6555819.

The assay relates to VDR:RXRa (NR concentration 270 nM, RXRa partner concentration 90 nM). The experiment in a line: PBM binding z-score (relative to random genomic background probes); higher = stronger binding; sequences stand for … in GC…GCGATTGACAGCGTAGAATGAAGG
Here is the method: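 Protein-binding microarray (Agilent 4x180K custom design, double-stranded 60-nt probes: 5' GC cap, 34-nt variable region, 24-nt constant primer region; full probe sequence given). Purified or IVT nuclear receptor:RXRα heterodimers (3:1 NR:RXRα, mostly 270:90 nM) or homodimers were incubated for 1 h in PBS with 2% milk and no ligand, then detected with Alexa488 antibodies. Fluorescence from o1-orientation probes (~5 replicates averaged) was converted to z-scores against 500 random hg19 background probes. Variable regions are seed direct-repeat (DR0–DR5) sites, all their single-nucleotide variants and half-site ablations.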
TCGCGTAGGTTAGGGGCATTCAGAATGGCGTCGA: the PBM binding z-score stood at 0.397.
Next, TTACCAAGGTGAAGGTCGGTGATCCCTCTGTAGA: 0.428; ACAGACAGGTTATGAAGGTAACTCAGGCTATCAT: 1.3; ATATGTAGGTTGTCGGGTCATTCAGTTTGCGCAT: 5.
With GCTATTAGTTGAAAGGGCAACCCAATGATTCTCG the figure was 0.662.
Next, CTCGAAAGGTCGTGCTCAGGTGAGTATACCAAAC: 3.39.
CCTAGCAGGCCAATTTGGGTCACTCAAGGCTTGA had a PBM binding z-score of 0.482.
Next, TCTCGGAGGACAGGAAAGGTCAGAGCTCGACATC: 2.7.
With TCTGCTAGGTCAGTTGATCAGCTAACGAGCTGCC the figure was 0.135; with GCGACAGGGGCATCAGCAGGTTACCATAACTTAA, 0.517; with AGTCAAGGTTCATCTAGGTAACGTAAGATATGCT, 4.56.
With GCTCGGAGGACAAAGTCAGAGCTTTGTCCGTAGA the figure was -0.556; with TCTTGTAGATCAAGCAGGTTAATAAAGCCTGAGT, 0.675.
GCTGCTAGGTTAGGTTGGTCAGCTAACGGGTACG: the PBM binding z-score is -0.323.
ATATCTAGGTAACAAGTTCAGTGAAAGAGAGGAC returned a PBM binding z-score of 2.31.
In the case of ATCTCTAGGTAAGGTTCAGTGAAAGATCGATAGA, the PBM binding z-score was found to be 1.33.
Take TCTTGTAGATCAAAAGGAGGTTAAGAAAGATCGA: the PBM binding z-score was 0.807.
With GGAACGAGGGCAAGTCGATAGCAGAGTTTGATGG the figure was 0.364.
GATACAGGGTCAGCTAGAGGACAGAGTATGGAAA displayed a PBM binding z-score of 3.75.
Next, CCGACTGGGGCAGAGAGGTTACCATACCATCCGG: 1.73.
Sequence ACTAGCAGGCCAAGGGTCAGTCAAGATTAGTCCG showed a PBM binding z-score of 1.12.
Sequence TAGCCTTGGTCATGGGCCAGTATACCACGCGAAC displayed a PBM binding z-score of -0.347.
As for TAGCCTAGGTCAGATCGGGCCAGTAGACGCTATA, the PBM binding z-score was determined as 0.169.
CCGACTGGGGCAAAGGTTGCCATACTCAGTACGA showed a PBM binding z-score of 0.133.
For the sequence TCGATTAGTTGAAGGGCAACCGACGAGTCCGTTT, the PBM binding z-score came out at 0.389.
Next, GCTGCTAGGTCCACTGATGGTCAGCTAAAGCTCG: -0.609; ACTAGGAGGCCAAGGGTCACTCAAGATTAGTCCG: 2.98.
With CGCGAAAGGTCGTGCTCAGGTGAGTATACCAAAC the figure was 3.57.
TCTGCTAGGTTAGTTGGTCAGCTAACGAGCTGCC came in with a PBM binding z-score of -0.449.
With CCGACGGGGGCATAAGGTTACCATAAGCCAGCCC the figure was 3.5.
CCGACTGGGCCAGAAAGGTTACCATACCATCCGG came in with a PBM binding z-score of 0.479.
Next, TAGCCTAGATCATTGGGCCAGTATAGTACGCATC: -0.685; ACTAGCAGGCCAAGTTTCGGTCACTCAAACAAAG: -0.204; TTACCCAGGTGAGCTGAGGTCGTTGATCCAACTC: 2.93.
For the sequence CCTACTGGGCCAACAGGTCATTGATATCAACGTT, the PBM binding z-score is 1.93.
Next, TAGCCTAGGTCATTCAGGGGCCAGTCTAGAAAGC: 2.76; CGAACTAGGTCATCCAGAACAGTGAATACATTGA: 2.56; CCAGACAGGTGAAAAGGTAACTCAGCCTCGATTA: 0.369.
With GCGACTGGAGCATCAGCAGGTTACCATAACTTAA, the PBM binding z-score is -0.345.
The sequence GGAACGAGGGCCTTCGAGTTGATAGCATGGCGAT registered a PBM binding z-score of -0.0234.
